Screening results (PubChem)
Shown are actives, neighbours in structure and some others; about 2.8% of the full set was active somewhere.
HepG2 tox: counter-screen for TGF-b inhibitors: cytotoxicity in HepG2 cells | HepG2 CAGA-GFP viability, ATP luminescence, 18 h | Potency, µM (doses to about 46.1 µM), for inactives: at the top dose activity change, negative = cytotoxicity, hits mostly cytotoxic | hit rate 0.76% among 410,000 | AID 588856; also: potency is read from the fitted curve at half-maximal effect
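CellTiter-Glo luminescence gave cytotoxicity after 18 hours at 37 degrees C. The cells were HepG2 CAGA-GFP in 1% FBS DMEM, stimulated with 500 pg/mL TGF-beta after compound addition. %Activity was normalised to no-cell wells (complete cell-killing) and DMSO (no toxicity), and curves were fitted and classified.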
TGFb inhibitor: blocks TGF-b signaling. Potency, µM (top dose mostly 46.1 µM), without a hit: at the highest dose activity, negative = inhibition, usual class: inhibitors. hit rate 1.2% among 410,000. AID 588855. HepG2 CAGA-GFP TGF-b/SMAD3 reporter, GFP fluorescence, 18 h; TGF-beta stimulated, 500 pg/mL final; also: potency is read from the fitted curve at half-maximal effect; % is scaled to controls: 0 for no effect and ±100 for the full control effect; nearly all actives have a fitted effect of over 65% in size
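Using HEPG2 CAGA-GFP reporter cells at 1000 cells/well, we pinned test compounds, stimulated with recombinant TGF-beta (500 pg/mL final) and measured total well GFP after 18 h.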
CtBP-E1A inh: inhibitors of CtBP/E1A interaction; AlphaScreen GST-E1A/His-CtBP binding, 1536-well; stronger effect = lower value; activity change, % (no concentration beside the values); hit rate 0.49% among 340,000; AID 651724; in the data active = activity change below about -65%; inconclusive = mostly about -30% to -63%; also: % is scaled to controls: 0 for no effect and ±100 for the full control effect
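Steps: dispense buffer (Tris pH 8.0, NaCl 300 mM, TCEP 1 mM, BSA, Tween 20); add 5X protein mix (GST-E1A, His-CtBP, 125 nM each); pin 23 nL compound; 2 h at 37 °C, dark; add 5X beads (50 ug/mL); 1 h; read.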
Six1-Eya2 blk: blocks human Six1 binding to Eya2 | AlphaScreen GST-Six1/His-Eya2 binding, biochemical; stronger effect = lower value | Q15475+O00167 | activity change, % (no concentration beside the values) | hit rate 0.56% among 360,000 | AID 651725; in the data active = activity change below about -65%; inconclusive = mostly about -30% to -63%; also: % is scaled to controls: 0 for no effect and ±100 for the full control effect
Target sequence (O00167 whole entry, looked up): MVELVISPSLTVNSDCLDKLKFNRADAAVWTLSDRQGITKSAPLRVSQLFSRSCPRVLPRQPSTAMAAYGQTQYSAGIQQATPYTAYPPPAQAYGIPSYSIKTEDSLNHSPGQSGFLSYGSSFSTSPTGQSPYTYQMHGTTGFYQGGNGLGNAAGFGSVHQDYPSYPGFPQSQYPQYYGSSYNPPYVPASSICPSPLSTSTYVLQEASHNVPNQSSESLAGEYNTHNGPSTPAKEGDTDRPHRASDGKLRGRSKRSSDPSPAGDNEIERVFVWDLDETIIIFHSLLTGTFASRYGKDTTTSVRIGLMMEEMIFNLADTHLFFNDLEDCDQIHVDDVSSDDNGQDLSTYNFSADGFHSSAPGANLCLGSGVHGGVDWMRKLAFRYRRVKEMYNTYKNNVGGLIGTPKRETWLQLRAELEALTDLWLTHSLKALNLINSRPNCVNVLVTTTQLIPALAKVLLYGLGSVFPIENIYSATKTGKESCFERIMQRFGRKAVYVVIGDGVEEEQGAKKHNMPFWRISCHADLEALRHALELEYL
Target sequence (Q15475 whole entry, looked up): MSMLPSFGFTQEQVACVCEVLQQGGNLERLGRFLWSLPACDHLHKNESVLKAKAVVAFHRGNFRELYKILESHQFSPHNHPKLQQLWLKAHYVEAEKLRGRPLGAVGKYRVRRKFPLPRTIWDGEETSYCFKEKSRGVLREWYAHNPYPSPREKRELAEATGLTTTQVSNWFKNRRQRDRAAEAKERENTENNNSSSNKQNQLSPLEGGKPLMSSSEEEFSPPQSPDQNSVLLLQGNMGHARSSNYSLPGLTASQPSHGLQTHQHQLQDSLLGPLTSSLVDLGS
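Compounds are tested against tagged Six1 and Eya2 proteins bridged by glutathione donor and nickel acceptor beads; after a one-hour incubation at 37 °C without light, AlphaScreen emission is recorded.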
ATXN viability: reduces viability in counter-screen for ATXN expression inhibitors; hit rate 0.49% among 400,000; AID 651635; S2 cells (HEK-293 line with an ATXN2-luciferase reporter) viability, CellTiter-Fluor protease fluorescence, 24 h; Potency, µM (highest dose often 56.7 µM), most hits filed as cytotoxic; also: potency is read from the fitted curve at half-maximal effect; nearly all actives have a fitted effect of over 40% in size
ATXN2 expr inh: ATXN2 expression inhibition | HEK-293 ATXN2-luciferase reporter, luminescence, 24 h | Potency, µM (titrated, usually from 57 µM), for inactives: at the highest dose activity change, negative = inhibition, most hits filed as inhibitors | hit rate 0.72% among 360,000; also: potency is read from the fitted curve at half-maximal effect; % is scaled to controls: 0 for no effect and ±100 for the full control effect; nearly all actives have a fitted effect of over 55% in size
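qHTS (up to 57 uM final) was run with 24 h compound exposure of reporter cells at 37 °C. Each well was multiplexed: SteadyGlo luminescence measured ATXN2-luciferase expression after a fluorogenic Gly-Phe-AFC viability readout (25 uM final).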
An asterisk follows results filed as active; i = inactive; ? = inconclusive; . = no result given; [ ] = another dose, or the depositor's remark. Unless noted, calls follow the shape of the dose curve; as a rule, active = well fitted curve in the direction sought with a large enough effect; inconclusive = small, poorly fitted or top-dose-only effect, or another doubt; inactive = no such curve, though single readings can be large; an effect the other way counts as inactive or inconclusive.

SMILES | HepG2 tox | TGFb inhibitor | CtBP-E1A inh | Six1-Eya2 blk | ATXN viability | ATXN2 expr inh
Cc1sc2ccccc2[n+]1Cc1ccccc1 | -4% | ? | . | . | . | .
COc1cccc(/C=N/NC(=O)c2cc3c(OC)ccc(OC)c3[nH]2)c1O | 0% | ? | . | -68* | i | .
O=S1(=O)CCO[C@H]2CCCC[C@@H]2N1Cc1ccccc1 | -24% | -9% | . | . | . | .
Cc1ccc(C(=O)Nc2c(C)cc(C)c3cccnc23)cc1 | -1% | 0% | . | 18 | i | .
CCCn1nnnc1NC(=O)c1ccc2ccccc2c1 | 13µM* | -2% | -12 | -8 | ? | ?
COc1ccc(O)c(CN2CCC3(CCC(CNC(=O)c4ccco4)O3)CC2)c1 (configuration not stated) | . | . | . | . | i | .
O=S(=O)(Nc1cccc(-c2cn3cccnc3n2)c1)c1ccc(F)cc1 | -5% | 0% | -1 | -67* | i | 3%
CC(C)(C)C1C/C(=C/c2ccccn2)C(=O)/C(=C/c2ccccn2)C1 (configuration not stated) | -24% | 0.89µM* | 4 | 0 | 1.8µM* | 1.4µM*
COc1cccc(-c2csc(N3CCN(C(=O)Nc4ccccc4Cl)CC3)n2)c1 | 0% | -17% | . | -9 | i | .
c1cncc(OC2CCN(Cc3ccc4c(c3)CN(Cc3ccc5c(c3)OCO5)CCO4)CC2)c1 | . | . | . | . | i | .
CC(C)n1nc(-c2cc3cc(O)ccc3[nH]2)c2c(N)ncnc21 | . | . | . | . | ? | 5µM*
CCOc1ccc(CNC(=O)c2ccccc2NC(=O)c2nsc3ccccc23)cc1 | -3% | ? | . | . | . | .
O=S(=O)(c1cccs1)N1CCN(c2ccnc3cc(Cl)ccc23)CC1 | -15% | ? | 0 | -2 | i | ?
CCN(CC)c1ccc(/C=N/NC(=O)OC)c(O)c1 | -2% | -12% | -14 | -19 | ? | 13%
COc1cc(C)ccc1OCCOCCN(C)Cc1ccccc1 | 20µM* | 0% | -1 | 4 | i | -13%
COc1ccc(Cn2ccc3nc(C)c(C(=O)N4CCN(c5cc(C)ccc5C)CC4)cc3c2=O)cc1 | -20% | 16µM* | . | . | ? | ?
COc1cc(-c2cnc3ccccc3c2)cc2c1OCCN(C(=O)CCn1nc(C)cc1C)C2 | . | . | . | . | i | .
CC1=C(C(=O)N(C(C)C)C(C)C)CC(CC(=O)NCc2cccs2)C(=O)N1Cc1ccc(F)cc1 (configuration not stated) | -3% | ? | -17 | 13 | i | -5%
CCOc1ccc(CCNC(=O)c2ccc3c(c2)nc2n3CCOC2)cc1OCC | 3% | 0% | . | . | . | .
Cc1ccccc1C(=O)N/N=C/c1ccccn1 | 3% | -7% | -21 | -13 | i | -20%
Cc1cc2c(cc1C)CSC(c1ccccc1O)SC2 | -105% | 16µM* | -2 | -11 | ? | -23%
COc1cc2c(cc1OC)/C(=C/c1ccc(N(C)C)cc1)C=C2 | -23% | -9% | . | . | . | .
O=C(NC(=S)NNC(=O)c1ccccc1O)c1ccc(F)cc1 | -12% | -3% | -94* | -91* | i | -37%
Cc1oc2c(c1C(=O)NCc1cccnc1)C(=O)c1ccccc1C2=O | 0.45µM* | 0.28µM* | -15 | -8 | 2.8µM* | 2.8µM*
O=C(NCc1ccco1)c1ccc(Cl)c(S(=O)(=O)Nc2ccccc2)c1 | 2% | -6% | -5 | -10 | i | -15%
SMILES | HepG2 tox | TGFb inhibitor | CtBP-E1A inh | Six1-Eya2 blk | ATXN viability | ATXN2 expr inh
S=C(Nc1ccc(Cl)cc1)NC1CCCCC1 | -45% | ? | 3 | -5 | i | 18%
CCOC(=O)c1cc(-c2ccc(F)cc2)n(CCC(=O)NC2CCN(Cc3ccccc3)CC2)c1C | 13µM* | ? | -21 | -17 | ? | ?
CCn1c(=O)c2c(nc(C=Cc3ccc(OC)c(OC)c3)n2C)n(CC)c1=O | . | . | . | . | i | ?
COc1ncccc1C(=O)N1CCOc2ccc(C(O)C(c3ccccc3)c3ccccc3)cc2C1 (configuration not stated) | . | . | . | . | i | .
CCCN1CCC(NCc2cn(C)nc2-c2ccc(Oc3ccccc3)cc2)CC1 | 1.3µM* | ? | -17 | -4 | ? | .
O=C(c1cccc(Cl)c1)N1CCN(c2ccc3c(c2)C2CC3CCN2C(=O)OCc2ccccc2)CC1 (configuration not stated) | 0% | 11µM* | -29 | ? | ? | 0%
COc1ccc(NC(=S)N(CCc2ccc(OC)c(OC)c2)Cc2ccccn2)cc1 | 5% | -15% | -6 | -9 | i | -12%
O=C(N/N=C/c1cccc2nccnc12)c1ccccc1O | -19% | -6% | -76* | -89* | i | ?
Cc1oc(-c2ccccc2Cl)nc1CS(=O)CC(=O)N1CCN(c2cccc(C(F)(F)F)c2)CC1 (configuration not stated) | -105% | 11µM* | . | . | . | .
CCn1c(C)cc(C(=O)CN2C(=O)c3ccccc3S2(=O)=O)c1C | 7% | 11% | 12 | -3 | i | ?
O=C(CCl)Nc1ccccc1Sc1ccc(Cl)cc1 | -72% | -7% | 7 | 3 | . | .
Cc1ccc(C(=O)N2CCCC(N3CCN(c4cccc(C(F)(F)F)c4)CC3)C2)s1 (configuration not stated) | -45% | 11µM* | . | -15 | ? | .
CCCc1cnc(NCCNCC(O)COc2ccc(Cl)c(Cl)c2)nc1 (configuration not stated) | 20µM* | ? | -4 | -4 | ? | ?
COc1ccc(Nc2c3c(nc4ccc(C)cc24)CCC3)cc1 | -39% | ? | -13 | -4 | ? | ?
CN(C)CCCN(C(=O)c1ccc(Cl)s1)c1nc2cc3c(cc2s1)OCO3 | -95% | ? | -14 | -10 | 28µM* | ?
O=C(O)c1ccc2c(c1)S(=O)(=O)c1cc(N3CCN(c4cnccn4)CC3)ccc1C2=O | 2% | 9% | -9 | -14 | i | 21%
COc1cccc(/C=N/NC(=O)C(=O)N2CCCC2)c1O | 0% | -1% | 10 | -89* | i | 6%
CN(C)c1ccc(NC(=S)c2ccccn2)cc1 | -47% | ? | -74* | -88* | i | ?
